The list is not random: actives were taken first. Their share in the collection is about 15%.
12-LOX inh = Primary qHTS assay for inhibitors of human arachidonate 12S-lipoxygenase (ALOX12): Round 2. Polyunsaturated fatty acid lipoxygenase ALOX12 (Homo sapiens), P18054. purified 12hLO, xylenol orange hydroperoxide absorbance. Potency, µM (titrated, usually from 108 µM), for inactives: at the highest dose activity change, negative = inhibition, most hits filed as inhibitors. 580,000 compounds, 1.1% hits. AID 1671190, 2021
Target sequence (P18054 whole entry, looked up): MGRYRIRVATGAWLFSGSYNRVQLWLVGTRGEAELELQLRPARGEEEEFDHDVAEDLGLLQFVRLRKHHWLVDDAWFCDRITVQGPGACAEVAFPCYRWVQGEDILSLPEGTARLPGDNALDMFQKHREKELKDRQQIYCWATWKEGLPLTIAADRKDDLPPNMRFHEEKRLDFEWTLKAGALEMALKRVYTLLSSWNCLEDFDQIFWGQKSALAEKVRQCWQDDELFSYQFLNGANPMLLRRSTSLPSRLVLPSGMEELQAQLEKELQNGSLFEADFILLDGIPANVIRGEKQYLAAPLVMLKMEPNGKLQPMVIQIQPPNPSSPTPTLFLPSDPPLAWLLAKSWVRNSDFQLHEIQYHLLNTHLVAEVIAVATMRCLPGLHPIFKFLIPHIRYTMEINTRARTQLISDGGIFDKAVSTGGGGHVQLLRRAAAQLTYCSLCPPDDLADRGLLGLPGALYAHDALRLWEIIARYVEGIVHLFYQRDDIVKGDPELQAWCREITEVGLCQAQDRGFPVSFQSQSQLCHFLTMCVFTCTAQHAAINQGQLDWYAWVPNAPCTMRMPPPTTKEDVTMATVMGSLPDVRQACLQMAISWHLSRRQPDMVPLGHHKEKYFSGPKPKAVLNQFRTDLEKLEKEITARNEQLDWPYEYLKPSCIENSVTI
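Hydroperoxide product was detected by ferrous iron/xylenol orange as the 573 to 405 nm absorbance ratio. Arachidonic acid at 40 uM (final) was turned over for 30 min at room temperature by 150 nM human 12hLO, pH 7.0 Hepes buffer, after 15 min compound preincubation.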
ELG1 DNA repair = qHTS screen for small molecules that inhibit ELG1-dependent DNA repair in human embryonic kidney (HEK293T) cells expressing luciferase-tagged ELG1. HEK293T ELG1-luciferase reporter, luminescence, 16 h; DNA damage induced by 5-fluorouridine. Potency, µM (doses to about 46.1 µM), without a hit: at the top dose activity change, negative = inhibition, actives largely listed as inhibitors. 330,000 compounds, 2.3% hits. AID 504467, 2011; further: nearly all actives have a fitted effect of over 55% in size
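In this reporter screen, reduction of luminescence relative to DMSO vehicle indicated activity. Compounds and 5-fluorouridine were added together to 2,000 cells per well, incubated for 16 hr at 37 °C, then developed with ONE-Glo.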
RORg inh = qHTS for inhibitors of ROR gamma transcriptional activity; Nuclear receptor ROR-gamma (Mus musculus), P51450; Drosophila S2 Gal4-RORgamma UAS-luciferase reporter, 20 h; Potency, µM (highest dose often 53.6 µM), for inactives: at the top dose activity change, negative = inhibition, actives largely listed as inhibitors; 310,000 compounds, 5.4% hits; AID 2551, 2010; further: nearly all actives have a fitted effect of over 60% in size
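Luminescence from a UAS-regulated Photinus luciferase reporter in stably transfected Drosophila Schneider cells is measured; decreased signal marks ROR gamma inhibition. Fusion expression is induced by 700 uM copper sulfate for 20 hr.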
DT40 TDP1 no CPT = qHTS for Inhibitors of human tyrosyl-DNA phosphodiesterase 1 (TDP1): qHTS in cells in absence of CPT; 420,000 compounds, 15% hits; Potency, µM (highest dose often 46.2 µM), without a hit: at the top dose activity change, negative = growth inhibition, usual class: inhibitors; DT40 Tdp1-/- hTDP1 cells, no CPT, ATP luminescence, 48 h; AID 686978, 2013; further: nearly all actives have a fitted effect of over 55% in size
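Seeded 400 DT40-hTDP1 cells/well (vehicle DMSO, no 20 nM CPT); pinned compounds; ≥48 hr at 37 °C; CellTiter-Glo luminescence as viability measure.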
Gal4-VP16 FLuc = VP16 counterscreen qHTS for inhibitors of ROR gamma transcriptional activity | 310,000 compounds, 3.5% hits | Potency, µM (titrated, usually from 53.6 µM), for the others: at the highest dose activity, negative = inhibition, hits mostly inhibitors | Drosophila S2 Gal4-VP16 UAS-luciferase, luminescence, 20 h;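 further: Gal4-VP16 expression switched on by copper sulfate through the metallothionein promoter; nearly all actives have a fitted effect of over 50% in size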
TDP1 cell CPT = qHTS for Inhibitors of human tyrosyl-DNA phosphodiesterase 1 (TDP1): qHTS in cells in presence of CPT; chicken DT40 Tdp1-/-;hTDP1 cells + 20 nM CPT, ATP luminescence, 48 h; Potency, µM (doses to about 46.2 µM), without a hit: top-dose activity change, negative = growth inhibition, hits mostly inhibitors; 420,000 compounds, 12% hits; further: nearly all actives have a fitted effect of over 55% in size
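Cell growth measured by CellTiter-Glo luminescence after a minimum 48 h, 37 C compound exposure with 20 nM CPT in Tdp1-knockout DT40 cells stably expressing hTDP1, seeded 400/well; qHTS titration format.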
* marks the source's active call; other numbers are inactive results; i = inactive; ? = inconclusive; · = no result shown; [ ] = remark or other dose. The call rests on the fitted dose curve; in most records, active means well fitted curve in the direction sought with a large enough effect; inconclusive means small, poorly fitted or top-dose-only effect, or another doubt; inactive means no such curve, though single readings can be large; an effect the other way counts as inactive or inconclusive. On the % scale 0 is the no-effect control and ±100 the full control effect; potency means the concentration at half of the fitted maximal effect.

SMILES | 12-LOX inh | ELG1 DNA repair | RORg inh | DT40 TDP1 no CPT | Gal4-VP16 FLuc | TDP1 cell CPT
CCOC(=O)C1=CC[C@@H](c2ccccc2)N(S(=O)(=O)c2ccc(C)cc2)[C@H]1C | 21% | · | · | 23µM* | · | ?
COc1ccc(CCNC(=O)CN2C(=O)NC(c3ccc(Cl)cc3)C3=C2COC3=O)cc1OC (configuration not stated) | 8% | · | · | · | · | ·
COc1ccc(-n2c(SCC(=O)NCC3CCCO3)nc3n[nH]c(C)c3c2=N)cc1 (configuration not stated) | 0% | 2% | 18% | 18µM* | -6% | ?
Cc1ccc(C)c(CSc2c(C(C)C)cnc3c2c(=O)n(C)c(=O)n3C)c1 | -19% | · | · | ? | · | 18µM*
c1ccc2c(c1)OCCOCCOc1ccccc1OCCO2 | -55% | · | · | · | · | ·
CCc1cc(C(=O)N/N=C/c2ccc(O)cc2O)c2ccccc2n1 | i | ? | 11µM* | ? | ? | 8.2µM*
CC(C)C[C@H]1CNC(=S)N1CC1CCCN1C[C@H](CC(C)C)N1C[C@H](Cc2ccc(O)cc2)N(CC2CCCCC2)C1=S (some centres not stated) | -87% | · | · | 18µM* | · | ?
Cc1ccc(S(=O)(=O)NC(=O)C2(C)CCN2C(=O)Cc2ccc(-c3ccccc3)cc2)cc1 (configuration not stated) | ? | · | · | 2% | · | 12%
O=C(Nc1cc(S(=O)(=O)N2CCCCC2)ccc1N1CCCCC1)C1CC1 | -12% | -23% | -16% | 16µM* | -8% | -93%
CCOC(=O)c1ccc(N2C(=O)c3[nH]nc(-c4ccc(OCC)cc4)c3C2c2ccc(OC)cc2OC)cc1 (configuration not stated) | -23% | · | · | 18µM* | · | 21µM*
COc1ccc(C2Nc3cccc(O)c3C(=O)N2Cc2ccccc2)cc1COc1ccc(NC(C)=O)cc1 (configuration not stated) | 3% | · | · | · | · | ·
CCCCn1c(CNC(=O)c2cccs2)nc2ccccc21 | 28% | 2% | 11µM* | ? | ? | -13%
O=C(NCCc1ccccn1)C(F)(F)c1ccccc1 | 27% | · | · | · | · | ·
Cn1c(NCC(O)c2ccccc2)nc2c1c(=O)n(Cc1ccc(Cl)c(Cl)c1)c(=O)n2C (configuration not stated) | ? | · | · | 21µM* | · | 21µM*
CCOC(=O)c1cc(NS(=O)(=O)c2ccc3ccccc3c2)cc(C(=O)OCC)c1 | 0% | · | · | · | · | ·
O=C(C[n+]1ccc(Cc2ccccc2)cc1)Nc1ccc([N+](=O)[O-])cc1Cl | -30% | -7% | -4% | 15µM* | -14% | ?
CCc1cccc(NC(=O)c2nc3ccccc3nc2N2CCCC2)c1 | -3% | · | · | · | · | ·
CCOc1ccc(CCN2C(=O)C(=O)N([C@@H](Cc3ccc(O)cc3)CN3CCC[C@@H]3CN3C(=O)C(=O)NC[C@@H]3Cc3ccccc3)C[C@@H]2Cc2ccccc2)cc1 | -5% | · | · | ? | · | ?
CN(C)Cc1c(C(=O)N/N=C/c2cccc(OCc3c(F)cccc3Cl)c2)nnn1-c1nonc1N | 7% | 1% | 43% | 7.3µM* | -28% | 9.2µM*
CCCCC[C@H](C)N1C[C@H](COCc2ccccc2)Oc2cc(N3CC[C@H](O)C3)ccc2S1(=O)=O | -18% | · | · | ? | · | ?
O=C(CN1CCCC1c1ccc2c(c1)OCCCO2)Nc1ccccc1F (configuration not stated) | 2% | · | · | · | · | ·
CCOC(=O)c1c(C)[nH]c(C(=O)CSc2nnc(-c3ccncc3)n2CC)c1C | 1% | ? | -6% | -24% | -4% | -2%
COc1ccc(-c2nc3cc(C)ccc3cc2CN2CCN(C)C(=O)C2)cc1OC | 45% | · | · | · | · | ·
O=C1N(C2CCCCC2)C[C@H]2CN(Cc3cccc(OC(F)(F)F)c3)CCN12 | 12%[176 µM] | · | · | · | · | ·
CN(C)c1ccc(C(=S)N2CCOCC2)cc1 | 0% | ? | -28% | -5% | 6% | -1%
SMILES | 12-LOX inh | ELG1 DNA repair | RORg inh | DT40 TDP1 no CPT | Gal4-VP16 FLuc | TDP1 cell CPT
O=C(CSc1nnc(-c2cccs2)n1-c1ccccc1)c1ccc2c(c1)OCCO2 | 6% | -7% | 5% | -22% | -2% | -19%
CC(=O)N1c2ccc(S(=O)(=O)NCCC(=O)Nc3ccc(Cl)cc3)cc2CC1C (configuration not stated) | -3% | · | · | ? | · | 18µM*
Cc1nn(CCCC(=O)N2CCN(c3ccc(F)cc3)CC2)c(C)c1[N+](=O)[O-] | -10% | ? | -42% | 21µM* | -3% | 16µM*
CCCN1CCC(NC(=O)c2csc3c2CCCC3)CC1 | 7% | · | · | · | · | ·
Cn1c(=O)c2c(ncn2CC(=O)c2ccc(O)cc2)n(C)c1=O | -22% | · | · | · | · | ·
COc1ccc(NC(=O)CCc2nc(-c3ccccc3F)no2)cc1 | 0% | -16% | 8% | 2.6µM* | -2% | ?
COC(=O)N(C)CC(=O)NCc1ccccc1 | -55% | · | · | · | · | ·
COc1ccc2c(C)c(CC(=O)NC3CC(C)(C)NC(C)(C)C3)c(=O)oc2c1OC | 0% | · | · | · | · | ·
Cc1ccc(OCC(=O)Nc2ccccc2C(=O)OCc2cc(=O)n3c(C)csc3n2)cc1 | -26% | · | · | 21µM* | · | 16µM*
CCOC(=O)CNC(=O)c1ccc(OCC)cc1 | -5% | · | · | · | · | ·
CCCC/C(C)=N/NC(=S)Nc1ccccc1 | 6.3µM* | · | · | · | · | ·
OC(c1cc(-c2cccc(Cl)c2)nc2ccccc12)C1CCCCN1 (configuration not stated) | 35µM* | · | · | 2.6µM* | · | 16µM*
COC(=O)C1C(=O)C2=C(CC1C)NC(C)=C(C(=O)OCc1ccc(OC)cc1)C2c1ccc(C)o1 (configuration not stated) | -8% | ? | 0% | 10µM* | -3% | ?
C=CCN(c1ccccc1)S(=O)(=O)c1cccc(C(=O)NCC(c2ccc(F)cc2)N2CCOCC2)c1 (configuration not stated) | 11% | ? | · | 16µM* | · | 13µM*
Cc1ccc(NC(=O)N2CCCC(c3noc(COc4ccccc4)n3)C2)cc1C (configuration not stated) | -14% | · | · | · | · | ·
Cc1ccc(OCC(=O)Nc2c(NC3CCCC3)c3ccccc3oc2=O)cc1 | 51% | · | · | · | · | ·
COc1cc(/C=C/C(=O)c2ccc3c(c2)OCCO3)cc(OC)c1OC | 1% | ? | ? | ? | ? | ?
COc1cc(NC(=O)c2nccn2C)cc(C(=O)Nc2cccc(C(F)(F)F)c2)c1 | ? | 8% | -19% | 6.5µM* | -2% | ?
CC(C)(CNC(=O)c1cccc(F)c1)CNC(=O)c1cccc(F)c1 | ? | · | · | 18µM* | · | ?
COc1ccc(C(=O)NCc2nnc(SCC(=O)Nc3nc4ccc(C)cc4s3)o2)cc1OC | -13% | ? | 7.9µM* | 2.3µM* | 7.9µM* | 4.1µM*
COc1ccccc1N1CCN(C(c2ccc(Cl)cc2)c2nnnn2C(C)(C)C)CC1 (configuration not stated) | -9% | ? | -123% | ? | 22µM* | ?
